# This is a sample that favours compounds with a hit; in the whole collection about 2.4% have one here.
# D2 PAM-1: positively modulates the human D2 dopamine receptor allosterically; P14416; HEK293 T-REx D2, calcium flux, EC20 dopamine potentiation; potentiation, % at 10 µM; hit rate 0.34% among 340,000; AID 485347;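 active = potentiation over 3 SD above the plate norm, cut at about 30% in these data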; also: 0% is about no effect
# Target sequence (P14416 whole entry, looked up): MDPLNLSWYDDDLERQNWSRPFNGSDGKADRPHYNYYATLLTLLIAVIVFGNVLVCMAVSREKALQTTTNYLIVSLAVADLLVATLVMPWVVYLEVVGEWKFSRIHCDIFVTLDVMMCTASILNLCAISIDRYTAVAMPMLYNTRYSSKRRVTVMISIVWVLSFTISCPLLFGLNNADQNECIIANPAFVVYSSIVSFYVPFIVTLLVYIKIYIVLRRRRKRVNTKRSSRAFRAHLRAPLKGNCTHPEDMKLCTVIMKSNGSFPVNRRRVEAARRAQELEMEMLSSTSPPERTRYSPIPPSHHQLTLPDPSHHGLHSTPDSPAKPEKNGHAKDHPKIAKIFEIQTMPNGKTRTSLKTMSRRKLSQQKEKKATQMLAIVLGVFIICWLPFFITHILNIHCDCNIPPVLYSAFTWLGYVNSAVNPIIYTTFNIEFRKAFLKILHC
#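 Tetracycline-induced HEK293 T-REx cells force-coupled to calcium signalling expressed D2; compounds were pin-added after a 10 s baseline, read kinetically 180 s, then an EC20 dopamine challenge followed with a further 180 s calcium read.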
# D2 ag-1: human D2 receptor agonism in beta-arrestin assay; hit rate 0.084% among 360,000; P14416; activation, % (concentration not given with the values); AID 624465; DiscoveRx PathHunter D2 beta-arrestin, luminescence, 90 min; 100% = 57 uM dopamine signal; in the data active = activation above about 40%; inconclusive = between about 15% and that limit
#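 Agonist mode: compounds alone added to overnight-plated D2 PathHunter cells for 90 min at 37 C, with 57 uM final dopamine (EC100) defining full response. Beta-arrestin recruitment detected by chemiluminescent reagent, read after 1 h at ambient temperature.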
# D2 PAM-2: potentiates the human D2 dopamine receptor allosterically. P14416. potentiation, % (test concentration not listed). DiscoveRx D2 beta-arrestin cells, luminescence, 90 min; 100% = 57 uM dopamine signal. hit rate 0.23% among 360,000. AID 624464; in the data active = potentiation above about 50%; inconclusive = mostly about 30% to 49%
#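 D2 cells co-treated with compound plus 50 nM dopamine (EC20) for 90 min at 37 deg C to detect potentiation. Beta-arrestin recruitment was read as enzyme-fragment luminescence after 1 h at ambient temperature. Full response was set by 57 uM dopamine.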
# D2 antagonist: antagonists of human D2 dopamine receptor; HEK293 TREx D2 cells, calcium flux, dopamine EC80; inhibition, % at 10 µM; hit rate 2% among 340,000; AID 485344; in the data active = inhibition above about 30%; inactive = below that, where a call was filed; also: 0% is about no effect
#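 Inhibition of EC80 dopamine-driven calcium flux, recorded kinetically, defines activity here; cells are a tetracycline-induced HEK293 T-REx line expressing force-coupled D2.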
# D2 ag-2: D2 dopamine receptor (human) agonism | HEK293 T-REx D2 cells, calcium flux agonist mode | activation, % at 2 µM | hit rate 0.53% among 340,000;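 active = activation over 3 SD above normal in the single-dose calcium agonist read, cut at about 30% in these data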; also: 0% is about no effect
#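 In this primary screen, compounds producing a positive calcium signal within 180 s of addition to tetracycline-induced, force-coupled HEK293 Trex D2 cells are flagged; cells are dye-loaded with a no-wash calcium kit beforehand.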
# * hit, by the source's call; ? = inconclusive; · = no result shown; ! = not active in a repeat.
SMILES,D2 PAM-1,D2 ag-1,D2 PAM-2,D2 antagonist,D2 ag-2
COc1ccc(C2C(C(=O)O)CCC(=O)N2c2ccc(OC)cc2)cc1 (configuration not stated),3.5,-2.1,-7.3,17.6,0.0
COc1ccc(C/C(N)=N/OC(=O)C(c2ccccc2)c2ccccc2)cc1OC,-0.4,7.4,50.1*,-16.6,1.0
CCOC(=O)Cn1c(=O)n(C2CCCCC2)c2nc(-c3ccc(OCC)cc3)nc(C(N)=O)c21,-0.3,·,·,·,-1.7
O=C1CC(N2CCN(c3ccccc3)CC2)C(=O)N1c1cccc(Br)c1 (configuration not stated),36.7*,-5.8,-3.6,1.8,0.9
O=C(COCc1cc(-c2ccc3c(c2)OCO3)on1)N1CCCCC1,4.1,-0.5,-8.0,77.7*,-1.5
Cc1cccc(CN2CCN(c3nc4nonc4nc3NC3CC3)CC2)c1,5.5,-4.7,-1.8,-5.5,0.0
Cn1c(=O)c(NCCO)c2c3c(cccc31)C(=O)c1ccccc1-2,-25.9,-3.9,-7.7,82.4*,126.4*
CCN(CC(=O)Nc1ccc2c(c1)OCCO2)C(=O)/C=C/c1ccc(F)cc1,2.0,-3.2,-12.0,-3.5,2.6
CCCCNS(=O)(=O)c1ccc2nc(-c3cccnc3)cc(C(=O)NCCC)c2c1,0.1,·,·,·,0.3
CCOCCCNC(=O)c1oc2ccc3c(c2c1C)C(O)CC(C)(C)O3 (configuration not stated),2.1,2.2,5.8,16.7,0.2
O=C(NC1=NCCS1)c1cccc(S(=O)(=O)N2CCOCC2)c1,-8.3,0.3,-4.2,34.5*,-0.3
COc1ccc(C)cc1NC(=O)COC(=O)c1c(-c2ccccc2)noc1C,·,-3.1,-7.6,·,·
Cc1ccc(S(=O)(=O)n2ccc3cccnc32)cc1,-2.6,-0.8,-8.1,37.3*,0.6
C=CCNc1nc(C(=O)OCC(=O)Nc2c(Cl)cccc2C(F)(F)F)cs1,-3.7,2.2,-0.7,36.3*,-0.2
CCOc1ccc2noc3c2c1C(=O)c1ccccc1-3,·,2.0,4.9,·,·
CC(=O)C(C(c1ccccc1)N1CCCc2ccccc21)N1CCOCC1 (configuration not stated),·,1.6,-7.6,·,·
C/C=C/C(=O)OCC(=O)Nc1ccccc1Br,-5.4,-18.9,1.5,46.7*,-0.1
CCC(=O)N1CCc2cc(Br)cc(S(=O)(=O)CCC(=O)N3CCN(c4ccc(OC)cc4)CC3)c21,-6.7,·,·,·,-0.6
Cc1ccc(/C=C/C(=O)CCC(=O)O)cc1,-17.7,3.3,-4.2,27.7,0.9
CCN(CC)CCNC(=O)c1ccc(Sc2ccc(Cl)cc2)c(NC(C)=O)c1,-30.8,-6.0,-18.1,36.0*,-0.1
NC1=NC[C@H](Cc2ccc(O)cc2)N1CCc1cccc(F)c1,4.3,-2.4,-7.8,38.9*,0.1
CCCN1CC=C2C(C#N)=C(N)C(C#N)(C#N)C(c3cccc(OC)c3OC)C2C1 (configuration not stated),-15.0,-3.0,-25.4,4.7,56.7*
COC(=O)CCC(=O)OC,·,-5.5,-33.0,·,·
COc1ccc(F)cc1-c1cc(C(=O)Nc2ccc(NC(C)=O)cc2)[nH]n1,·,1.0,-2.3,·,·
S=C(NCCc1ccccc1)NC1CC2CCC(C1)N2Cc1ccccc1 (configuration not stated),-28.1,-9.5,-23.0,62.7*,0.2
SMILES,D2 PAM-1,D2 ag-1,D2 PAM-2,D2 antagonist,D2 ag-2
Cc1cc(S(=O)(=O)N2CCN=C2c2ccccc2)c(Cl)cc1Cl,-9.4,-0.7,17.9,-0.9,30.3*
CCCCCCOC(=O)c1ccc(OC(=O)c2cccnc2)cc1,2.8,-3.9,-14.7,-27.1,1.3
O=C(O)CCc1ccc(-c2ccccc2)n1CC(=O)Nc1ccccc1C(F)(F)F,-14.8,·,·,·,-0.2
CN(Cc1ccc2nsnc2c1)C(=O)C1CCC(=O)N(CCc2ccccc2)C1 (configuration not stated),·,-1.2,-9.0,·,·
O=C1C2CCCN2C(=O)N1CCCN1CCN(c2cccc(Br)c2)CC1 (configuration not stated),18.4,2.7,-5.1,-17.2,-0.5
CCOC(=O)CSc1nnc(CNC(=O)c2cccc(C)c2)n1C,4.3,?,-0.3,35.3*,0.0
Cc1ccc(NC(=O)c2cc(=O)n(Cc3ccccc3)c(=O)[nH]2)cc1C,9.5,2.9,-5.0,33.7*,·
CN(C)C(=O)c1c(NC(=O)c2ccco2)sc2c1CCCCC2,33.6*,-1.3,20.1,34.9*,-0.5
COc1ccccc1NC(=O)CCN1CCC(C(N)=O)CC1,8.4,·,·,·,-0.6
O=C(Nc1ccc(F)cc1)C1(S(=O)(=O)c2ccc(Cl)cc2)CC1,-4.7,0.4,1.2,36.9*,-1.4
Cn1c(=O)c2c(nc(N3CCN(c4ccc([N+](=O)[O-])cc4)CC3)n2C)n(C)c1=O,2.5,-18.9,-4.8,33.5*,0.4
COc1cc(CNCc2ccccc2)c(Br)cc1OC1CCCC1,-26.5,-2.7,-21.8,50.9*,-1.2
O=C(COc1ccccc1)OCc1cc(-c2ccco2)on1,-0.7,4.6,-2.8,0.7,1.3
Cc1ccc(C(=O)NCCc2c[nH]c3ccccc23)c(C)c1,-26.0,-4.2,-9.9,73.8*,-0.3
O=C1c2ccccc2-c2onc3ccc(NCc4ccco4)c1c23,1.4,?,111.7*,17.6,29.9
Cc1ccc(-c2onc3ccc(C=O)cc23)cc1,0.3,9.6,59.1*,2.5,-1.4
Cc1cccc(C)c1OCCN1C(=O)NC(C)(c2ccccc2)C1=O (configuration not stated),38.8*,-5.1,-5.7,-7.6,1.2
CCC(=O)N1CCc2cc(CNC(=O)c3cccc(N(C)C)c3)ccc21,-3.4,·,·,·,0.5
O=C(Oc1ccc(Br)cc1C(=S)N1CCOCC1)c1ccc([N+](=O)[O-])cc1[N+](=O)[O-],37.5*,?,56.3*,-3.7,1.1
COc1ccc(CNC(=O)C2CCN(S(=O)(=O)c3ccc(F)cc3)CC2)cc1,-19.7,·,·,·,-1.8
COc1ccc(CCC(=O)Nc2cccc(Cl)c2)cc1,-9.0,-2.0,-19.2,-10.6,0.3
COc1ccccc1/C=C/CN1CCC(Oc2ccc(C(=O)N3CCCCC3)cc2)CC1,-34.7,0.8,-33.6,68.6*,0.4

# Bioassay records from PubChem.
